Compound activity as filed in PubChem.
Sm TGR inh = inhibitors of Schistosoma mansoni thioredoxin glutathione reductase; purified TGR, DTNB reduction, TNB absorbance 405 nm; Potency, µM (highest dose often 114 µM), without a hit: at the top dose activity change, negative = inhibition, most hits filed as inhibitors; hit rate 3% among 360,000; AID 485364; further: potency means the concentration at half of the fitted maximal effect; nearly all actives have a fitted effect of over 60% in size
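First, TGR (20 nM dispensed) and NADPH were mixed with compound. Second, a 15 min room-temperature incubation followed. Third, further NADPH and then DTNB were added to start the reaction. Finally, TNB absorbance was monitored kinetically.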
Pf growth 96h = P. falciparum growth inhibition at 96 hour, primary screen for plastid delayed-death inhibitors | Potency, µM (top dose mostly 28.7 µM), inactives show at the highest dose activity change, negative = inhibition, most hits filed as inhibitors | P. falciparum luciferase reporter growth, 96 h | AID 504834 | hit rate 6.9% among 320,000; further: potency means the concentration at half of the fitted maximal effect
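96 h incubation, 37 C, 5% CO2, of luciferase-reporter P. falciparum-infected RBCs (2% hematocrit, 0.05% parasitemia final) with test compounds; endpoint luminescence.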
Pf growth 48h = P. falciparum growth inhibition at 48 hours (one generation); Potency, µM (titrated, usually from 28.7 µM), without a hit: top-dose activity change, negative = inhibition, hits mostly inhibitors; AID 504832; P. falciparum luciferase growth in erythrocytes, 48 h; hit rate 5.9% among 310,000; further: potency means the concentration at half of the fitted maximal effect
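A one-generation exposure of luciferase-tagged malaria parasites in RPMI 1640/Albumax erythrocyte culture, 37 C and 5% CO2. Inhibition is inferred from decreased luminescence after adding detection reagent.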
HCMV inh = inhibitors of human cytomegalovirus. HFF cells, HCMV-luciferase reporter, 72 h; active compounds read low. activity change, negative = inhibition, % at 57.5 µM. hit rate 4.5% among 410,000; in the data active means activity change below about -60%; inconclusive means no clear call, values can overlap the other calls; inactive means above about -39%
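Two compound doses tested in HFFs infected with HCMV-luciferase, MOI 1 PFU/cell, 72 h at 37C. Lysate luminescence read with OneGlo; data normalized against buffer-only and 10uM Salinomycin inhibitor controls.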
FBPA Giardia inh = Giardia lamblia aldolase inhibition | A8B2U2 | purified Giardia FBPA | Potency, µM (titrated, usually from 59.6 µM), for the others: at the highest dose activity, negative = inhibition, actives largely listed as inhibitors | hit rate 0.71% among 290,000; further: potency means the concentration at half of the fitted maximal effect; nearly all actives have a fitted effect of over 55% in size
Target sequence (A8B2U2 whole entry, looked up): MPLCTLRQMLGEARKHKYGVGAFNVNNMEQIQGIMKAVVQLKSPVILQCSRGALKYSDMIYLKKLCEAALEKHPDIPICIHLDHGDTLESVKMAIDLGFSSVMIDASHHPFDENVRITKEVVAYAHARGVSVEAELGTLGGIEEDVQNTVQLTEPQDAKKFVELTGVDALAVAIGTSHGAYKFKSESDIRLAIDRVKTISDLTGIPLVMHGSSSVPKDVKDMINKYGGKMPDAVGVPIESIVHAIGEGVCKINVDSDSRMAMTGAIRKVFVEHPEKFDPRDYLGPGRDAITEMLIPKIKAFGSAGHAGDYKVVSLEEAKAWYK
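Giardia FBPA (40 nM reagent) was preincubated 10 min at RT with compound (up to 57.5 uM final), then substrate plus GAPDH/TPI/NAD/arsenate coupling system with diaphorase/resazurin was added; resorufin fluorescence (525/598 nm) was read after 20 min.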
* = called active by the depositor; i = inactive; ? = inconclusive; . = no result shown; [ ] = remark or other dose. An excerpt weighted towards active compounds, which were near 14% of everything screened. Unless noted, the call rests on the fitted dose curve; in most records, active means well fitted curve in the direction sought with a large enough effect; inconclusive means small, poorly fitted or top-dose-only effect, or another doubt; inactive means no such curve, though single readings can be large; an effect the other way counts as inactive or inconclusive. On the % scale 0 is the no-effect control and ±100 the full control effect.

SMILES	Sm TGR inh	Pf growth 96h	Pf growth 48h	HCMV inh	FBPA Giardia inh
CC1(Oc2cccnc2Cl)CCN(Cc2ccc(OC(F)(F)F)cc2)C1 (centres undefined)	.	.	.	-13.6	.
CCc1cccc(C)c1NC(=S)NCc1ccc2[nH]c(C)cc2c1	-16.2%	10.4µM*	13.1µM*	22.3	-3.1%
COc1ccccc1N(C)S(=O)(=O)c1ccc(Cl)c(C(=O)NCc2cccnc2)c1	-2.0%	0.0%	?	-29.2	.
Cc1cccc(Oc2ccc(NC(=O)C3=CC=CN4CCS(=O)(=O)N=C34)cc2)c1	-22.9%	11.7µM*	?	-20.8	.
O=S(=O)(c1ccccc1)c1nc(-c2ccccc2)oc1N1CCCC1	-22.6%	31.9%	0.0%	?	10.5%
N#Cc1c(N)sc2c1CCN(CCc1ccccc1)C2	-16.8%	78.9%	10.4µM*	-2.3	?
O=C1Nc2cc(Cl)ccc2Oc2cc(Oc3ccccc3)ccc21	-0.6%	.	.	-0.6	.
C=CCNC(=O)CSc1nc2cc(C(=O)OCC)ccc2n1CC	-1.0%	10.4µM*	.	-2.7	14.0%
COc1cc(/C=C/[N+](=O)[O-])ccc1OC(=O)c1cccnc1	1.78µM*	9.7%	?	16.9	-19.6%
Oc1ccccc1C=NCCN1CCN(CCN=Cc2ccccc2O)C1c1ccccc1O (centres undefined)	.	.	.	-0.7	.
CCOC(=O)COc1cc(=O)n(CC)c2ccccc12	5.3%	8.28µM*	17.3%	0.0	-7.2%
CCN1CCN(C(c2ccccc2)c2nnnn2Cc2ccc(OC)cc2)CC1 (centres undefined)	44.0%	5.22µM*	0.9%	-11.6	2.9%
O=C(NC(=S)Nc1ccccc1CO)C1CCCCC1	.	.	.	-15.6	.
CCCN(CC1CCCO1)C(=O)c1cc(COc2ccc(F)cc2F)on1 (centres undefined)	-0.9%	11.7µM*	14.4%	0.7	-0.8%
CNC(=S)NCc1ccc2[nH]c(C)cc2c1	2.9%	0.0%	-1.3%	-17.6	1.2%
Cc1nnc(NC(=O)c2cccc(S(=O)(=O)N3CCCC3)c2)s1	-19.3%	-9.4%	21.0%	-1.9	-8.2%
O=C(OCc1ccccc1)N(CCCCN(CCCNCc1ccccc1)C(=O)OCc1ccccc1)CCCNCc1ccccc1	.	.	.	-97.4*	.
Oc1cc2c(cc1CN1CCc3ccccc3C1)OCO2	2.51µM*	?	-7.3%	0.8	.
COc1cc(CC(=O)Nc2nc(C)cs2)cc(OC)c1OC	10.2%	-34.1%[5.75 µM]	?	11.7	0.5%
Cc1ccc(NC(=S)Nc2ccc(Cl)c(Cl)c2)c(OC(F)F)c1	-0.8%	4.15µM*	?	-74.6*	-11.1%
COc1cc(C#Cc2c(-c3cncn3C)n(C)c3ccc(-c4ccc(OC)nc4)cc23)cc(OC)c1	-6.2%	0.0928µM*	?	-4.6	.
Cn1c(=O)c(C#N)c(-c2ccc(F)cc2)c2cc(C(=O)c3cc(Cl)cc(Cl)c3O)cnc21	-2.6%	?	?	-61.3*	-5.8%
COc1ccc([C@H]2N[C@]3(CCCN(Cc4ccccc4)C3=O)[C@H]3C(=O)N(C)C(=O)[C@@H]23)cc1	.	.	.	2.9	.
N#Cc1c(NC(=S)NC(=O)c2ccccc2)sc2c1CCN(CCc1ccccc1)C2	-20.0%	2.62µM*	4.15µM*	.	-2.3%
C/C(=N/NC(=O)c1cnccn1)c1ccncc1	4.8%	-2.4%	33.2%	12.3	-0.6%
SMILES	Sm TGR inh	Pf growth 96h	Pf growth 48h	HCMV inh	FBPA Giardia inh
CCOc1ccccc1Nc1nc(-c2ccc(C)cc2)c(CC(=O)O)s1	39.8µM*	.	.	63.0	.
O=C(/C=C/c1ccco1)OCC(=O)c1ccc(OC(F)F)cc1	22.4µM*	94.0%	22.6%	-33.5	.
NC(=O)c1cc(N2C(=O)C=CC2=O)ccc1Cl	0.398µM*	0.0%	2.33µM*	.	-9.8%
CCCCC#CC1C=CC(Oc2cc(OC)c(OC)c(OC)c2)C(CO)O1 (centres undefined)	.	.	.	.	3.2%[12.9 µM]
CCOc1ccc(-c2c(C)nn3c(-c4ccccc4)c(C(=O)NCCOC)cnc23)cc1OCC	-3.0%	.	.	-10.2	.
Cn1c([N+](=O)[O-])cnc1N1CCN(c2nncs2)C1=O	-2.6%	18.5%	42.6%	?	2.1%
COc1cccc2cc(C(=O)c3ccc([N+](=O)[O-])cc3)oc12	-0.5%	14.7µM*	25.2%	69.5	9.2%
CO[C@@H]1COC(=O)CCC[C@@H](C)[C@H](OC)COC(=O)[C@H](Cc2ccccc2)NC(=O)C/C=C\[C@H]1C	.	.	.	.	-2.0%[12.9 µM]
Cc1ccc(C(=O)CNc2nc3c(c(=O)[nH]c(=O)n3C)n2Cc2ccccc2)cc1	2.3%	9.28µM*	13.1µM*	53.0	-1.1%
Cc1ccc(CCNC(=O)C2CC(=O)N(C3CCCCC3)C2)cc1 (centres undefined)	-7.5%	1.47µM*	8.1%	0.0	.
CC1=C(C(=O)OCc2ccc(C)cc2)C(c2ccc(O)c([N+](=O)[O-])c2)NC(=O)N1 (centres undefined)	-0.9%	-4.0%	11.7µM*	?	10.5%
O=C(Nc1ccc(F)cc1)N(Cc1cccs1)Cc1cc2cc3c(cc2[nH]c1=O)OCO3	-10.1%	41.3%	?	-60.9*	-2.9%
O=S(=O)(NCc1ccccc1)c1ccc(Cl)cc1	-9.6%	?	.	-29.3	-3.8%
O=C(NC1CCCCC1)C(c1ccco1)N(C(=O)c1csnn1)c1cccc(Cl)c1 (centres undefined)	1.0%	-19.6%	?	?	8.7%
COc1ccc(CC2(CO)CCN(Cc3ccncc3)CC2)cc1	.	?	-19.7%	-3.1	0.3%
CCN1CCN(S(=O)(=O)c2ccc(Cl)c(C(=O)N(C)Cc3cccs3)c2)CC1	-18.8%	?	?	-2.8	.
O=C1c2oc3ccc(Cl)cc3c(=O)c2C(c2cccc(Br)c2)N1CCO (centres undefined)	0.7%	0.7%[5.75 µM]	11.7µM*	-13.5	-2.7%
CCO[C@H]1OC(C(=O)N2CCN(Cc3ccccc3)CC2)=C[C@@H](C2CCCCC2)[C@@H]1CCCO	7.0%	1.65µM*	?	-3.4	5.1%
COC(=O)c1cc(NC(=O)c2ccc(C)cc2)c(=O)oc1C	-2.7%	85.2%	38.7%	?	5.6%
CCCCN(Cc1ccco1)S(=O)(=O)c1ccc(-c2ccc(=O)[nH]n2)s1	25.1µM*	14.7µM*	-3.7%	?	.
O=C(Nc1cccc2cccnc12)C1CCCC1	-9.6%	3.9%	12.0%	?	-0.7%
